High-throughput results as filed in PubChem.
Sm TGR inh: S. mansoni TGR enzyme inhibition; Q962Y6; purified TGR, DTNB reduction, TNB absorbance 405 nm; Potency, µM (series often up to 114 µM), for the others: at the highest dose activity change, negative = inhibition, hits mostly inhibitors; 3% of 360,000 active; note: potency is the fitted concentration of half-maximal effect; % is set by controls: 0 for no effect and ±100 for the full control effect; nearly all actives have a fitted effect of over 60% in size
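First, TGR (20 nM dispensed) and NADPH were mixed with compound. Second, a 15 min room-temperature incubation followed. Third, further NADPH and then DTNB were added to start the reaction. Finally, TNB absorbance was monitored kinetically.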
LmPK inhibitor: inhibitors of Leishmania mexicana pyruvate kinase; Q27686; purified LmPK, Kinase-Glo ATP luminescence, 1 h; 0.37% of 290,000 active; Potency, µM (titrated, usually from 57.5 µM), inactives show at the top dose activity change, negative = inhibition, usual class: inhibitors; note: potency is the fitted concentration of half-maximal effect; % is set by controls: 0 for no effect and ±100 for the full control effect
Target sequence (Q27686 whole entry, looked up): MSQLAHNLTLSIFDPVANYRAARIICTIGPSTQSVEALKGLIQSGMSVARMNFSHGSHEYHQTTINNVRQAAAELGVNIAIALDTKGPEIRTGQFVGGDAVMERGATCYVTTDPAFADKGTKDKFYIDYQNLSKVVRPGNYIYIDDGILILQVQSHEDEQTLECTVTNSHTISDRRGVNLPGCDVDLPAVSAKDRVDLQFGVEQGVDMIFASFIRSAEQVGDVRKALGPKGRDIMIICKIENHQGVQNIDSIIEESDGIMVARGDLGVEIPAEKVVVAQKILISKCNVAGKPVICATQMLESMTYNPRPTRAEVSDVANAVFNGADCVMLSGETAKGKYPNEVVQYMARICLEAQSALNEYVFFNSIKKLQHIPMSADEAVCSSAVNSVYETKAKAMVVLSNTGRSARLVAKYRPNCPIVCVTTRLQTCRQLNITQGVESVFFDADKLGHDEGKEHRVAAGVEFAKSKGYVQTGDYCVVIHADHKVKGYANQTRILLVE
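qHTS format; LmPK 0.1 nM; substrates PEP 0.5 mM and ADP 0.1 mM. One-hour room-temperature incubation, then coupled luciferase luminescence; 0.5 nM enzyme wells mark activation.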
Shiga inhibitor: blocks Shiga toxin action in Vero cells. inhibition, % at 38.7 µM. Vero cells, Shiga toxin protein synthesis inhibition reporter. 9.2% of 290,000 active; in the data active = inhibition mostly above about 28%, no sharp cut-off; inactive = mostly below about 43%; note: 0% is about no effect
Giardia FBPA inh: inhibitors of Giardia lamblia fructose-1,6-bisphosphate aldolase; purified Giardia FBPA; A8B2U2; Potency, µM (series often up to 59.6 µM), for the others: at the highest dose activity, negative = inhibition, hits mostly inhibitors; 0.71% of 290,000 active; note: potency is the fitted concentration of half-maximal effect; % is set by controls: 0 for no effect and ±100 for the full control effect; nearly all actives have a fitted effect of over 55% in size
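Giardia FBPA (40 nM reagent) was preincubated 10 min at RT with compound (up to 57.5 uM final), then substrate plus GAPDH/TPI/NAD/arsenate coupling system with diaphorase/resazurin was added; resorufin fluorescence (525/598 nm) was read after 20 min.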
CHX counter: counter-screen for Shiga toxin inhibitors: cycloheximide protein synthesis inhibition. cell reporter, cycloheximide protein synthesis inhibition counterscreen. max response, %. 12% of 300,000 active. AID 2314; in the data active = max response mostly above about 13%, no sharp cut-off; inactive = mostly below about 14%; note: read at 38.3 µM for the half of the compounds with a filed dose; 0% is about no effect
TbPYK inhibitor: blocks Trypanosoma brucei pyruvate kinase | TbPYK enzyme, Kinase-Glo Plus ATP luminescence, 45 min | Potency, µM (highest dose often 76.8 µM), for the others: at the top dose activity, negative = inhibition, most hits filed as inhibitors | 0.12% of 410,000 active | Q57TT1; note: potency is the fitted concentration of half-maximal effect; % is set by controls: 0 for no effect and ±100 for the full control effect; nearly all actives have a fitted effect of over 50% in size
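T. brucei PYK with substrate was exposed to pin-transferred compounds across a concentration series, then started with 130 uM ADP (final). After 45 min at room temperature, Kinase-Glo Plus luminescence was read, normalized and curve-fitted.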
The depositor's hits bear a star. The sample as a whole holds a higher share of hits than the screen did. Unless noted, calls come from the whole dose curve; as a rule, active = well fitted curve in the direction sought with a large enough effect; inconclusive = small, poorly fitted or top-dose-only effect, or another doubt; inactive = no such curve, though single readings can be large; an effect the other way counts as inactive or inconclusive.

`CCCCCCCCCCCCCCCCOCCOCCOCCOCCOCCOCCOCCOCCOCCOCCOCCOCCOCCOCCOCCOCCOCCOCCOCCOCCO` gave TbPYK inhibitor 3%.
For CC(=O)c1c(NCc2ccccc2)nc(=O)n(-c2ccccc2)c1C the results were Sm TGR inh inconclusive, LmPK inhibitor -6%, Shiga inhibitor 54, Giardia FBPA inh -21%, CHX counter 24* and TbPYK inhibitor 2%.
For COC(=O)c1ccc(NC(=S)NC(=O)c2c(Cl)cnn2C)cc1 the results were Sm TGR inh -3%, LmPK inhibitor 0%, Shiga inhibitor 8, Giardia FBPA inh inconclusive, CHX counter 3 and TbPYK inhibitor -17%.
`O=C(Nc1ccc([N+](=O)[O-])cc1Cl)c1cc(Cl)ccc1O` gave Sm TGR inh -3%, Giardia FBPA inh -6% and TbPYK inhibitor 5%.
For CC(=O)NCCC(=O)Nc1nc2c(ccc3ccccc32)s1 the results were Sm TGR inh -4%, LmPK inhibitor -1%, Shiga inhibitor 20, Giardia FBPA inh 0%, CHX counter 15* and TbPYK inhibitor 1%.
For CSc1nc(SCC(=O)NCc2ccco2)c2c3c(sc2n1)CN(C)CC3 the results were TbPYK inhibitor 4%.
For Cc1ccc(CNC(=O)CCc2ccccc2)cc1 the results were Sm TGR inh 3%, LmPK inhibitor 1%, Shiga inhibitor 19, Giardia FBPA inh 5%, CHX counter 15* and TbPYK inhibitor -7%.
Screening CC(C)NC(=S)N/N=C/c1c[nH]c2ccccc12 returned Sm TGR inh -18%, LmPK inhibitor 1%, Shiga inhibitor 29*, Giardia FBPA inh 3%, CHX counter 18* and TbPYK inhibitor -2%.
For C/C(=N/NC(=O)c1ccc2c(c1)OCO2)c1cccc(NC(=O)C(C)(C)C)c1 the results were Sm TGR inh 1%, LmPK inhibitor 0%, Shiga inhibitor 60, Giardia FBPA inh 2%, CHX counter 21 and TbPYK inhibitor 0%.
For NNC(=O)c1cccc(COc2ccccc2Br)c1 the results were Sm TGR inh 7%, LmPK inhibitor -5%, Shiga inhibitor 100*, Giardia FBPA inh -6%, CHX counter 81* and TbPYK inhibitor 3%.
For Cc1cccc(C)c1OCc1cc(C(=O)N2CCC[C@H]2C(N)=O)no1 the results were Sm TGR inh -9%, LmPK inhibitor -9%, Shiga inhibitor 25, CHX counter 14 and TbPYK inhibitor 3%.
For CCc1ccc(OCCn2cccn2)cc1 the results were Sm TGR inh 5%, LmPK inhibitor 4%, Shiga inhibitor 59*, Giardia FBPA inh 1%, CHX counter 34* and TbPYK inhibitor 5%.
Screening COc1ccc(CCN2CC(C(=O)NCC3(O)CCCCC3)CCC2=O)cc1 (stereo not drawn) returned Sm TGR inh -18%, LmPK inhibitor -3%, Shiga inhibitor -11, CHX counter -3 and TbPYK inhibitor 3%.
Screening COCCn1c(SCC(=O)c2ccc3c(c2)OCCO3)nnc1-c1ccco1 returned Sm TGR inh -25%, LmPK inhibitor 1%, Shiga inhibitor -11, Giardia FBPA inh -3%, CHX counter 4 and TbPYK inhibitor -29%.
For O=C(CNc1cc(S(=O)(=O)N2CCCC2)ccc1OCC(F)(F)F)Nc1ccc(SC(F)F)cc1 the results were Sm TGR inh 4%, LmPK inhibitor 2%, Shiga inhibitor 53, Giardia FBPA inh -8%, CHX counter 21* and TbPYK inhibitor 4%.
For COC(=O)[C@@H](NC(=O)Nc1ccc(C(C)=O)cc1)C(C)C the results were Sm TGR inh -1%, LmPK inhibitor -1%, Shiga inhibitor -4, Giardia FBPA inh 1%, CHX counter 2 and TbPYK inhibitor -8%.
Screening CN(Cc1ccccc1)C(=O)c1ccccc1NC(=O)c1ccco1 returned Sm TGR inh -12%, LmPK inhibitor 0%, Shiga inhibitor 23, Giardia FBPA inh -3%, CHX counter 1 and TbPYK inhibitor -3%.
c1ccc(-c2noc(CCC3CCCC3)n2)cc1 was read as Sm TGR inh 5%, LmPK inhibitor 5%, Shiga inhibitor 4, Giardia FBPA inh 0%, CHX counter 20* and TbPYK inhibitor -18%.
Screening O=C(CCc1ccccc1)c1c(O)cc(O)cc1O returned Sm TGR inh 6%, LmPK inhibitor -5%, Shiga inhibitor 6, Giardia FBPA inh -10%, CHX counter active and TbPYK inhibitor -1%.
`COc1ccc(NC(=O)c2ccc3snnc3c2)cc1OC` gave Sm TGR inh -9% and TbPYK inhibitor -3%.
`C/C(CC(=O)Nc1ccccn1)=N\NC(=O)c1ccccc1O` gave Sm TGR inh 2%, LmPK inhibitor -2%, Shiga inhibitor 68*, Giardia FBPA inh -3%, CHX counter 52* and TbPYK inhibitor 2%.
Screening NC(=O)[C@@H]1CCCN1C(=O)c1cc(COc2ccc3c(c2)CCCC3)on1 returned Sm TGR inh 2%, LmPK inhibitor 0%, Shiga inhibitor 34*, CHX counter 36* and TbPYK inhibitor 0%.
`CCOC(=O)c1sc(NC(=O)c2ccc(CC)s2)nc1C` gave Sm TGR inh 7%, LmPK inhibitor -2%, Shiga inhibitor 105*, Giardia FBPA inh 8%, CHX counter 40* and TbPYK inhibitor 2%.
COc1ccc(-c2nc3cnc(N4CCN(C)CC4)nc3n(CCc3ccccc3)c2=O)cc1 was read as Giardia FBPA inh 3%.
`CC(=O)c1ccc(OCc2cccc(C(F)(F)F)c2)cc1O` gave Sm TGR inh 12%, LmPK inhibitor -7%, Shiga inhibitor 43*, Giardia FBPA inh -1%, CHX counter 29* and TbPYK inhibitor -15%.
`CCOc1ccc(CCNC(=O)C2CC(=O)N(CCc3ccccc3)C2)cc1OCC` (stereo not drawn) gave Sm TGR inh 1%, LmPK inhibitor 1%, Shiga inhibitor -4, Giardia FBPA inh -4%, CHX counter -2 and TbPYK inhibitor 3%.
`COc1ccc2nc3cccc(OC)c3nc2c1` gave Sm TGR inh 20µM*, LmPK inhibitor -7%, Shiga inhibitor 63*, Giardia FBPA inh 1.4µM*, CHX counter 44* and TbPYK inhibitor -10%.
